# The list is not random: actives were taken first. Their share in the collection is about 4.1%.
# Jurkat NFkB inh: lowers PMA/ionomycin-induced NF-kB signal in Jurkat cells | inhibition, % at 4 µM | PMA/ionomycin-induced NF-kB luciferase reporter, luminescence | 330,000 compounds, 0.53% hits | AID 435003; in the data active means inhibition above about 50%
# 697 NFkB inh: inhibitors of the PMA/ionomycin-induced NF-kB reporter in 697 B cells | 697 B-cell NF-kB luciferase reporter, 16 h | inhibition, % at 4 µM | 330,000 compounds, 0.33% hits; in the data active means inhibition above about 35%
# KLF5 inh: inhibitors of KLF5 expression | DLD-1 KLF5 promoter-luciferase reporter, luminescence | inhibition, % at 5 µM | 290,000 compounds, 0.23% hits;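 active means inhibition above a per-plate limit of that plate's mean compound inhibition plus 3 SD, cut at about 60% in these data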;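 further: 0% = DMSO wells and 100% = LY294002 at 200 µM; higher means less KLF5 promoter-driven luciferase light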
# Mdm2-MdmX inh: disrupts the human Mdm2-MdmX interaction | SaOS-2 split-luciferase Mdm2/MdmX complementation, luminescence | inhibition, % at 8 µM | AID 485346 | 330,000 compounds, 3% hits | O15151+Q00987;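 active means inhibition of at least 50% at 8 µM in the primary screen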
# aSyn UTR inh: 5' untranslated region of α-synuclein, MLPCN primary screen | AID 1813 | alpha-synuclein 5'UTR reporter, inhibitor activity | inhibition, % (tested at 7.5 µM) | 300,000 compounds, 0.82% hits; in the data active means inhibition above about 60%; inconclusive means no clear call, values can overlap the other calls;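 further: H4 neuroglioblastoma cells stably carrying SNCA 5'UTR luciferase fusion; 0% = DMSO wells and 100% = positive control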
# Gli-Sufu antag: blocks Gli-Sufu signaling in a luciferase reporter | Sufu-KO-LIGHT fibroblasts, Gli luciferase reporter luminescence | inhibition, % at 5 µM | 340,000 compounds, 0.74% hits | AID 588413;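 active means inhibition above about 55%, limit read from the data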;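 further: 0% = DMSO-treated cells and 100% = wells with medium but no cells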
# Mdm2 MdmX conf: confirmation of human Mdm2/MdmX interaction inhibitors | shares compounds with Mdm2-MdmX inh | Mdm2-MdmX binding, luminescent assay | inhibition, % at 8 µM | 10,000 compounds, 55% hits; in the data active means inhibition above about 40%
# FLuc counter: counter-screen for Mdm2/MdmX inhibitors: full-length luciferase; shares compounds with Mdm2-MdmX inh; SaOS-2 full-length luciferase counterscreen, luminescence; inhibition, % at 8 µM; 6,200 compounds, 77% hits;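 active means mean inhibition at 8 µM reaching about 37%, which flags the compound as non-specific, limit read from the data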;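 further: p53-null SaOS-2 cells with luciferase driven by a doxycycline-inducible promoter; compound on cells about two nights before reading with doxycycline added after day one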
# Active calls of the source: *; ? = inconclusive; / = not tested or not shown.
SMILES,Jurkat NFkB inh,697 NFkB inh,KLF5 inh,Mdm2-MdmX inh,aSyn UTR inh,Gli-Sufu antag,Mdm2 MdmX conf,others
CCCCn1nc(CC(=O)NCCN(CC)CC)c2ccccc2c1=O,11,2,-25,-2,-20,11,/,
COc1cc2cc(C(=O)Nc3ccc4c(c3)OCCO4)[nH]c2cc1OC,12,-58,-4,65*,12,35,48*,FLuc counter=71*
CCC(C)C(NC(=O)OCc1ccccc1)C(=O)NC(Cc1ccc(O)cc1)C(=O)OC (centres undefined),12,10,-41,22,-4,/,/,
Cc1nc2c(sc(=S)n2Cc2ccco2)c(=O)n1CC(=O)Nc1ccc(F)cc1,-1,-7,-9,52*,31,12,21,
Cc1ccc(-c2csc3nc[nH]c(=S)c23)cc1,2,6,-5,10,-8,2,/,
COC(=O)c1ccc2c(=O)[nH]c(COC(=O)c3c(-c4ccccc4)noc3C)nc2c1,-7,2,/,19,13,0,/,
CC(C)=CCN1CCN(Cc2c[nH]c3ccccc23)CC1CCO (centres undefined),-14,7,-57,7,5,8,/,
COc1cccc(C#Cc2c(C=O)n(C)c3ccccc23)c1,-9,-23,/,66*,/,-8,40,FLuc counter=70*
COc1cc(OC)c2c(-c3ccccc3)cc(=O)oc2c1C(CCN1CCCC(C)C1)c1ccc2c(c1)OCO2 (centres undefined),-1,3,/,74*,-5,-21,37,FLuc counter=77*
NC(=O)c1cc2ccncc2c2ccccc12,38,10,5,90*,-7,-19,94*,FLuc counter=51*
CC(=O)NS(=O)(=O)c1ccc(NC(=O)c2cc(-c3cccs3)nc3ccccc23)cc1,2,5,-34,17,12,-3,/,
CCOc1ccc(C(=O)N[C@H](C(=O)Nc2cccc(S(=O)(=O)N3CCCCC3)c2)C(C)C)cc1,26,12,-13,51*,76*,-5,32,
COC(=O)CS(=O)(=O)c1nnc([C@H](Cc2ccccc2)NC(=O)OC(C)(C)C)o1,30,-11,-14,84*,19,-12,56*,FLuc counter=15
CCOC(=O)C1(CCc2ccccc2)CCN(Cc2c(O)cccc2OC)CC1,11,-11,-36,55*,-19,47,26,
C/C(=N\NC(=O)c1ccc(NS(=O)(=O)c2cccs2)cc1)c1ccccn1,12,14,-18,58*,71*,4,-6,
CCOc1ccc(OCC(=O)N(CCC2=CCCCC2)c2c(N)n(Cc3ccccc3)c(=O)[nH]c2=O)cc1,-2,21,/,68*,25,/,56*,FLuc counter=92*
COc1ccccc1-c1sc2cc3c(cc2c1-c1ccc(OCCN2CCCCC2)cc1)OCO3,1,-22,/,98*,/,29,42*,FLuc counter=39*
CCNc1nc(NCC)n2c(SC(C(=O)Nc3cc(Cl)cc(Cl)c3)c3ccccc3)nnc2n1 (centres undefined),5,-28,8,95*,9,20,-3,
COc1cccc(/C=N/NC(=O)CNC(=O)C(c2ccccc2)c2ccccc2)c1O,31,-12,25,57*,32,9,68*,FLuc counter=29
O=C(N/N=C/c1cccs1)c1cncc(Br)c1,5,9,-17,24,-9,-1,/,
CCOC(=O)C1CCN(S(=O)(=O)CCNC(=O)c2ccc(F)cc2)CC1,11,8,/,-1,6,-3,/,
c1ccc(CCNc2nc(-c3ccccn3)nc3ccccc23)cc1,7,-38,1,93*,1,7,89*,FLuc counter=23
Cn1cnnc1Sc1ccc(/C=C/C(=O)c2ccc(O)cc2)cc1[N+](=O)[O-],19,-21,-46,51*,-111,-3,38,FLuc counter=53*
CCCNC(=O)NNC(=O)c1ccc(F)cc1,-10,7,-20,-31,19,0,/,
COc1cc(/C=C/c2ccc3cccc(O)c3n2)c(Br)cc1O,-25,-43,-31,98*,-42,/,39,FLuc counter=29
